What all share (design): scale not given: direction of the effect not stated beside the values
Experiment [1] addresses Protein translocase subunit SecA (Escherichia coli (strain K12)) (UniProt P10408). The experiment can be described thus: Assay to Identify E. coli SecA ATPase Inhibitors. It is filed as functional. The settings on record: 30 µM.
The target of experiment [2] is T1, Ubiquitin-activating enzyme e1, putative (Leishmania donovani (strain BPK282A1)) (UniProt E9BSI1).
T1 sequence (whole entry): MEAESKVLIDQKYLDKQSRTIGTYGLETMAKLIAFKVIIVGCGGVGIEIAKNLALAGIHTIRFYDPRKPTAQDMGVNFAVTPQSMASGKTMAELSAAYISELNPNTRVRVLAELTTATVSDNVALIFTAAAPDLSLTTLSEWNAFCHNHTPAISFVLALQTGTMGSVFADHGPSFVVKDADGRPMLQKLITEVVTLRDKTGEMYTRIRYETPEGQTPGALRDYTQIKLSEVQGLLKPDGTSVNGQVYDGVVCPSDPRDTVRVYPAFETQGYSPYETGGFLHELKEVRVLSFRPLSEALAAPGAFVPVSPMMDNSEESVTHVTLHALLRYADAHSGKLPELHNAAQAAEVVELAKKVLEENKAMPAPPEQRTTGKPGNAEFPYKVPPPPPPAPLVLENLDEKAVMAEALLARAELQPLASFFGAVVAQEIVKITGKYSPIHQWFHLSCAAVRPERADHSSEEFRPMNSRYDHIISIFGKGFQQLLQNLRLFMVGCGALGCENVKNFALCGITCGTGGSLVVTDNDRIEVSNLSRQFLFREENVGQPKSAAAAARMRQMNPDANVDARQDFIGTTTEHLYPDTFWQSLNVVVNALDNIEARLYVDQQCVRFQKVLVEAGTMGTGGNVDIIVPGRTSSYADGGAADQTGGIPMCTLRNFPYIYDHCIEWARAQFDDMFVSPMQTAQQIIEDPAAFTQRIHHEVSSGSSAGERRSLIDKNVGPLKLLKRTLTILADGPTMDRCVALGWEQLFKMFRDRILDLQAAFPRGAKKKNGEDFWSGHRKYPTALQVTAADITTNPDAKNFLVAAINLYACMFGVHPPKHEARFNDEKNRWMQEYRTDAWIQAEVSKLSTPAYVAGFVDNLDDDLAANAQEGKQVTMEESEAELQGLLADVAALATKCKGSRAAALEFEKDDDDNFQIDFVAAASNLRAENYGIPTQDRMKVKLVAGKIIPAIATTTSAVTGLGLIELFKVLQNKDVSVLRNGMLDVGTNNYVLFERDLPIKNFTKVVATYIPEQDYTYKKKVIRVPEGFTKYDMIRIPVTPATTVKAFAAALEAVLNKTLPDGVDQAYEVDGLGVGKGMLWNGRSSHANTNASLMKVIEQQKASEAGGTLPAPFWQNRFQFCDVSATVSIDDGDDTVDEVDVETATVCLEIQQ
Put plainly: Leishmania donovani Ubiquitin Activating Enzyme (LdE1). It is filed as functional. The settings on record: 30 µM.

In experiment [3] the target is AMP-activated protein kinase, AMPK (Homo sapiens) (UniProt P54646+O43741+P54619+Q9UGJ0+Q9Y478+Q13131+Q9UGI9). Put plainly: AMP-dependent Kinase enzyme assay. An in vitro enzyme assay that detects ADP turnover that is directly proportional to AMPK activity. This uses naive AMPK that is activated during the assay with MK-8722. The experiment is classed as functional. The settings on record: 30 µM.

In experiment [4] the target is Sialic acid-binding Ig-like lectin 9 (Homo sapiens) (UniProt Q9Y336). The experiment can be described thus: Hs-Siglec9 ALPHAscreen SOP 20170721. The settings on record: 10 µM.
Sialic acid-binding Ig-like lectin 9 (Homo sapiens), sequence (Q9Y336 whole entry): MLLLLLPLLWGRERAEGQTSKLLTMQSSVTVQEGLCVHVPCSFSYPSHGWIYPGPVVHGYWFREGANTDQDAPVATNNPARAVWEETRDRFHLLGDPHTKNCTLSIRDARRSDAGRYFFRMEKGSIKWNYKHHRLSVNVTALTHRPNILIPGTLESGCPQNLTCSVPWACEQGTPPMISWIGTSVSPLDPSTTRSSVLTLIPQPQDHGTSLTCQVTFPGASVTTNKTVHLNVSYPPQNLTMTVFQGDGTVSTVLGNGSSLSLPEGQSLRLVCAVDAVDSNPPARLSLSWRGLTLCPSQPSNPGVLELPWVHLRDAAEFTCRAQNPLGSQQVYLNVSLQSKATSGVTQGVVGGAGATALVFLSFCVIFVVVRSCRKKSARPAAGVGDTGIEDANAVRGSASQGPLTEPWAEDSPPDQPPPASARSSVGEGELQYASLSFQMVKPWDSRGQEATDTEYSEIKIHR
A further experiment has as its system Trypanosoma cruzi. Put plainly: Trypanosoma cruzi phosphomannomutase and mannose-1-phosphate guanylyltransferase assay. The experiment is classed as functional. The settings on record: 10 µM.
For experiment [5], the target named is T2, Arginase-2, mitochondrial (Homo sapiens) (UniProt P78540).
T2 sequence (whole entry): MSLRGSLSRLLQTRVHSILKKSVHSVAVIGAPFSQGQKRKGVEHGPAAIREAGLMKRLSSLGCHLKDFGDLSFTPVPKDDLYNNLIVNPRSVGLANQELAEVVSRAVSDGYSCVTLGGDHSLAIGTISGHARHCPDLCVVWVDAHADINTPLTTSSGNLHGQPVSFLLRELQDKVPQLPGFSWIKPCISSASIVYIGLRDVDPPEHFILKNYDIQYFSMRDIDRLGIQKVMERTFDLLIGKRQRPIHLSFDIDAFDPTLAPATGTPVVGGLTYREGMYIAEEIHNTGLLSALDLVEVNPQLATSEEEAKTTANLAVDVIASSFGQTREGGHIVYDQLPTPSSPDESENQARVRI
Put plainly: in vitro enzyme assay to detect the production of urea directly proportional to the activity of Arginase II. Further: in the data most compounds retested in dose-response had high values. It is filed as functional. The settings on record: 33.3 µM.

Experiment [6] has as its target T3, Proteasome subunit beta (Trypanosoma cruzi) (UniProt O96673).
T3 sequence (whole entry): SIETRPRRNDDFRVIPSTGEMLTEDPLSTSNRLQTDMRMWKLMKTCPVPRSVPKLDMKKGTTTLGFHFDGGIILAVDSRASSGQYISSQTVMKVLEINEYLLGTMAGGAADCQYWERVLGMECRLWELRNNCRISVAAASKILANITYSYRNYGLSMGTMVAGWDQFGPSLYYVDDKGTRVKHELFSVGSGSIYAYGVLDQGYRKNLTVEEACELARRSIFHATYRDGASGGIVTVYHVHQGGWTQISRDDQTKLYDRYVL
Put plainly: Trypanosoma cruzi proteasome chymotrypsin-like activity (TcProtChymo) assay. Further: in the data most compounds retested in dose-response had high values. It is filed as functional. The settings on record: 9.37 µM.

The species named for the next experiment is Homo sapiens. The experiment can be described thus: To identify inhibition of the IFN signalling (Jak-Stat) pathway via expression of an eGFP reporter gene under the control of an IFN-stimulated response element (ISRE) containing MxA promoter. It is filed as functional. The settings on record: 30 µM. For orientation: In a reporter assay the amount or activity of a reporter protein is the signal.

In experiment [7] the target is T4, Tyrosyl-tRNA synthetase, putative (Trypanosoma cruzi (strain CL Brener)) (UniProt Q4DSP6).
T4 sequence (whole entry): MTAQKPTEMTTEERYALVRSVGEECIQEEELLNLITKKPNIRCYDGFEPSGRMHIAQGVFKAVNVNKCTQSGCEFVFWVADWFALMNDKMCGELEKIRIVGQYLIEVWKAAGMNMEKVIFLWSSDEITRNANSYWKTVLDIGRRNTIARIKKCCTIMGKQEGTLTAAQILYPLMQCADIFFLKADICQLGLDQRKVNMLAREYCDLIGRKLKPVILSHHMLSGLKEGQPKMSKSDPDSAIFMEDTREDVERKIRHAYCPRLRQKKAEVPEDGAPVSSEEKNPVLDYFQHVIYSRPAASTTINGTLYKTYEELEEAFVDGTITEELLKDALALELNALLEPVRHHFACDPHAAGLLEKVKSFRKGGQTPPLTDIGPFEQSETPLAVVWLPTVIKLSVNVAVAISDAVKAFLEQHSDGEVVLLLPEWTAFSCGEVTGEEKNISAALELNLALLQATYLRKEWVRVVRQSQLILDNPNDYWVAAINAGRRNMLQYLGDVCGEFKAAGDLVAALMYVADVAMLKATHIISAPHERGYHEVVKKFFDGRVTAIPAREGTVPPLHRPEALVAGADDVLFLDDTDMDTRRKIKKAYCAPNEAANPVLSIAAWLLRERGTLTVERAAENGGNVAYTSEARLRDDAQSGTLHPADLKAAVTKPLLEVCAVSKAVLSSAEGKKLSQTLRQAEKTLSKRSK
The experiment can be described thus: Trypanosoma cruzi tyrosyl tRNA synthetase (TcYRS) _High Tyrosine SOP. Further: in the data most compounds retested in dose-response had high values. The settings on record: 30 µM. It is filed as functional.

For experiment [8], the target named is T4, Tyrosyl-tRNA synthetase, putative (Trypanosoma cruzi (strain CL Brener)). Put plainly: Trypanosoma cruzi tyrosyl tRNA synthetase (TcYRS) SOP. The experiment is classed as functional. The settings on record: 30 µM.
The target of experiment [9] is Chromo domain-containing protein 1 (Saccharomyces cerevisiae (strain ATCC 204508 / S288c) (Baker's yeast)) (UniProt P32657). The experiment can be described thus: ScCHD-1 Enzyme Inhibition Assay. Further: in the data most compounds retested in dose-response had high values. The experiment is classed as functional. The settings on record: 30 µM.
Chromo domain-containing protein 1 (Saccharomyces cerevisiae (strain ATCC 204508 / S288c) (Baker's yeast)), sequence (P32657 whole entry, the tested form may be a part): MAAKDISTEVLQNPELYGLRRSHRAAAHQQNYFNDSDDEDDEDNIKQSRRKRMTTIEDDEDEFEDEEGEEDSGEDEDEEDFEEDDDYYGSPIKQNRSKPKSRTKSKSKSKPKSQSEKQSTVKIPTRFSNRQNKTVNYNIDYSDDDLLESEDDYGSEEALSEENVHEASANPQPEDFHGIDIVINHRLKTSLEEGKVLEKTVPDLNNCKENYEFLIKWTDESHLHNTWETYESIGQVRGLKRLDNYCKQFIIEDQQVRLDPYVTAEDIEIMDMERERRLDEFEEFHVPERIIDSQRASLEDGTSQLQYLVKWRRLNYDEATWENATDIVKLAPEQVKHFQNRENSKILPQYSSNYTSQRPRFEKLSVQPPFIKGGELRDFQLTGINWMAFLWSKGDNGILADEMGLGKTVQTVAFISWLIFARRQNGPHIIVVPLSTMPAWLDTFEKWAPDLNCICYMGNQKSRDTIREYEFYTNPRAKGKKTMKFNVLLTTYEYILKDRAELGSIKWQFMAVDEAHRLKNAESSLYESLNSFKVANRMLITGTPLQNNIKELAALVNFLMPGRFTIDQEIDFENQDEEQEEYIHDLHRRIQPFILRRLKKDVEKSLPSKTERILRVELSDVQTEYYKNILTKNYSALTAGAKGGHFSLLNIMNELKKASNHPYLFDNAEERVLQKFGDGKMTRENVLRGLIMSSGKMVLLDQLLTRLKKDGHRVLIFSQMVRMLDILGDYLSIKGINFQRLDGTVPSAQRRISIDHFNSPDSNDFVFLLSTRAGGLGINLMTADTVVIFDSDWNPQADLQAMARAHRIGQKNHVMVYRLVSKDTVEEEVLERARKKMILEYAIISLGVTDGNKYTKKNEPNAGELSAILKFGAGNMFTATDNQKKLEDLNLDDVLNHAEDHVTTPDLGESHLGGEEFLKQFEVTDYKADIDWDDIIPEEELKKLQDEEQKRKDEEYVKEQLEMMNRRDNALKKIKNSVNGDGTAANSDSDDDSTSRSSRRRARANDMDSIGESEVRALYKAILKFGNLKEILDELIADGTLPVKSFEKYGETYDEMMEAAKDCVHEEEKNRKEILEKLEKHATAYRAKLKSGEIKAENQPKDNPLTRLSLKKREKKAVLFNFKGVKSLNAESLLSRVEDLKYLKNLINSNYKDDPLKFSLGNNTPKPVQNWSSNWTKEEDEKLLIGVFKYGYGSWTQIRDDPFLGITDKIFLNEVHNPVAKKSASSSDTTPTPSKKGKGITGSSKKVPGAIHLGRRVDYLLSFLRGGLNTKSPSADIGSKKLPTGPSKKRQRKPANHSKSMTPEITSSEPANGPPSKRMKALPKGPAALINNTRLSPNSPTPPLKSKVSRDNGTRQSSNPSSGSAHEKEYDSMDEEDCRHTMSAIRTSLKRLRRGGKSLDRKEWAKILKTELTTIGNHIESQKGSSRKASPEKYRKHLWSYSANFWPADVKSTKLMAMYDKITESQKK

For some assays here: Potency and affinity values are given separately.

Protein translocase subunit SecA (Escherichia coli (strain K12)), sequence (P10408 whole entry): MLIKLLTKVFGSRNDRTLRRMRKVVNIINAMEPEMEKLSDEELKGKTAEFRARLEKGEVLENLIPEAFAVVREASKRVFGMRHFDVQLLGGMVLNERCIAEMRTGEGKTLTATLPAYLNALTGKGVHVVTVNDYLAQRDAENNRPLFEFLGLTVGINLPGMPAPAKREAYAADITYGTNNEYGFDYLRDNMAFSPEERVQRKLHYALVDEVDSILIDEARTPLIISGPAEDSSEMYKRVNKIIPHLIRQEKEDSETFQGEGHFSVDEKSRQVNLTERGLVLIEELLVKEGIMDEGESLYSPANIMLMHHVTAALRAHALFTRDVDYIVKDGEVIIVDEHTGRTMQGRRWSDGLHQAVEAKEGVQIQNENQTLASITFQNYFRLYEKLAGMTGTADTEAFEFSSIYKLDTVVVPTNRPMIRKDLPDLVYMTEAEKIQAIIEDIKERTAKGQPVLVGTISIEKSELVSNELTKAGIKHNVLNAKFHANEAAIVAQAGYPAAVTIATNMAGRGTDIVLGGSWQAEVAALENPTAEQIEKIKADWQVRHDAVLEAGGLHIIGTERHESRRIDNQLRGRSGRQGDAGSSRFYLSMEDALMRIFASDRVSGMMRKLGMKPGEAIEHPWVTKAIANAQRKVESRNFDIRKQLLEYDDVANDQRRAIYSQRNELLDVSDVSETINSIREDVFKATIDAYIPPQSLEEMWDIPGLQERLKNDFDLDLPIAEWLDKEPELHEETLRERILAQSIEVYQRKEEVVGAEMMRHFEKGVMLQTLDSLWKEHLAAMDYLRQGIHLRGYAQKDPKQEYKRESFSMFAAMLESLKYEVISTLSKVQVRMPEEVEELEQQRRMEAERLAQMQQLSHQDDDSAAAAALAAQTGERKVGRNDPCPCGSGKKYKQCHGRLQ

As to `CC(C)c1nc(C2CCCN2CC(=O)N2CCc3ccccc32)no1` (stereo not given), the Percent Effect in experiment [1] was -3.88%; in experiment [2] it was -7.89%; in experiment [3] it was 5.96%; in experiment [4] it was 5.77%; in the experiment with Trypanosoma cruzi it was -2.82%; in experiment [5] it was -1.15%. For the same molecule, the Percent Effect in experiment [6] was -2.51%; in the experiment filed under Homo sapiens it was -0.0405%; in [7], -3.43%; in experiment [8], -4.88%; in experiment [9] it was 6.73%.

As to `Cc1ccc(-c2cc(N)c(=O)n(CC(=O)NCC3CC3)n2)s1`, the Percent Effect in experiment [1] was -3.74%; in [2] it was 6.76%; in experiment [3], 19.9%; in experiment [4] it was 2.48%; in the experiment with Trypanosoma cruzi, -0.395%; in [5], -5.8%. The Percent Effect in [6] is 9.2%; in the experiment filed under Homo sapiens it was 11.4%; in experiment [7], 1.07%; in experiment [8] it was 9.09%; in experiment [9] it was -14.1%.

On to `O=C(c1ccncc1)N1CCC(c2nc(O)cc(-c3cccnc3)n2)C1` (stereo not given), for which the Percent Effect is -0.62% in [1]; 21.3% in [2]; -34.2% in experiment [3]; -1.55% in experiment [4]; 3.74% in the experiment on Trypanosoma cruzi; 26.8% in experiment [5]. For the same molecule, the Percent Effect was 8.55% in experiment [6]; 17.1% in the experiment filed under Homo sapiens; 8.51% in experiment [7]; 11.5% in experiment [8]; -5.75% in experiment [9].

In the case of `COc1ccc(C(=O)NCCc2nnc3ccccn23)c(OC)c1`, the Percent Effect in experiment [1] was -6.68%; in experiment [2] it was 5.2%; in [3] it was 5.94%; in [4], -6.61%; in the experiment on Trypanosoma cruzi it was -7.93%; in [5], -3.16%. Besides, the Percent Effect in experiment [6] is 13.5%; in the experiment filed under Homo sapiens it was 13%; in experiment [7], 0%; in experiment [8], 2.35%; in experiment [9] it was -16.9%.

On to `CCN(CC1CCOC1)C(=O)c1cccnc1N1CCOCC1` (stereo not given), for which the Percent Effect in experiment [1] was -2.22%; in experiment [2], 5.26%; in experiment [3], -1.45%; in experiment [4] it was 12.7%; with Trypanosoma cruzi, 6.07%; in experiment [5], -1.8%. Further, the Percent Effect is -1.95% in [6]; -1.93% in the experiment filed under Homo sapiens; 4.43% in experiment [7]; 6.17% in [8]; 2.96% in experiment [9].

`CS(=O)(=O)NC[C@]12COC[C@H]1CN(C(=O)c1ccccc1)C2`: the Percent Effect in experiment [1] was -1.33%; in experiment [2], -52%; in [3], -0.526%; in [4], 9.67%; in the experiment on Trypanosoma cruzi it was -4.63%; in experiment [5], 0.645%. Moreover, the Percent Effect was -1.22% in [6]; 11.1% in the experiment filed under Homo sapiens; -79.4% in [7]; -147% in [8]; -6.34% in experiment [9].

With `CN(CC(=O)N(C)C1CCCCC1)C1CCc2ccccc21` (stereo not given), the Percent Effect in experiment [1] is -3.95%; in [2], 7.89%; in [3], 6.4%; in experiment [4], -4.14%; in the experiment with Trypanosoma cruzi it was -7.14%; in experiment [5] it was 3.45%. For the same molecule, the Percent Effect in experiment [6] was 7.35%; in the experiment listed under Homo sapiens, 15.2%; in [7], 2.45%; in experiment [8], 9.76%; in experiment [9], -6.2%.

For the molecule `COCC1CC2(CCN(C(=O)c3ccc(OC)c(Cl)c3)CC2)CO1` (stereo not given), the Percent Effect in [1] is 4.75%; in experiment [2] it was 15.6%; in experiment [3], -2.46%; in experiment [4], -7.51%; in the experiment with Trypanosoma cruzi, -5.82%; in experiment [5] it was 9.68%. Also, the Percent Effect in experiment [6] was 13.8%; in the experiment listed under Homo sapiens, 15.9%; in experiment [7], -1.06%; in experiment [8] it was 3.85%; in experiment [9], -9.46%.

For the molecule `CCc1nc(CN(C)C2CCN(Cc3cnc(C)cn3)C2)no1` (stereo not given), the Percent Effect in experiment [1] is 0.722%; in experiment [2], 27.9%; in [3], -1.25%; in experiment [4], -16.7%; in the experiment with Trypanosoma cruzi it was 5.38%; in experiment [5], -3.42%. Also, the Percent Effect in [6] is 15.5%; in the experiment listed under Homo sapiens, 26.6%; in experiment [7], 8.37%; in experiment [8], 21.5%; in experiment [9], -17%.

Take `CCOc1ccnc(N2CCN(C(=O)c3cccnc3O)CC2)n1`: the Percent Effect in experiment [1] was -3.86%; in experiment [2], 17.7%; in [3], -4.02%; in experiment [4], 2.97%; in the experiment with Trypanosoma cruzi, 0.283%; in experiment [5] it was 4.56%. Moreover, the Percent Effect is 4.5% in experiment [6]; 2.56% in the experiment filed under Homo sapiens; 15.3% in experiment [7]; 26.6% in [8]; -4.5% in experiment [9].

These data come from ChEMBL document CHEMBL3988442, “University of Dundee, Small-Polar-MMV Screening Library” (2021).
